Most compounds without a hit are left out; they make up all but 2.3% or so of the library.
SENP8 block-1: SENP8 protease inhibitors, primary screen, biochemical, luminescence | Sentrin-specific protease 8 (Homo sapiens), Q96LD8 | purified SENP8, Z-RLRGG-aminoluciferin cleavage | inhibition, % at 10 µM | 330,000 compounds, 1.2% hits | AID 2540, 2010; in the data active = inhibition above about 50%
Target sequence (Q96LD8 whole entry, looked up): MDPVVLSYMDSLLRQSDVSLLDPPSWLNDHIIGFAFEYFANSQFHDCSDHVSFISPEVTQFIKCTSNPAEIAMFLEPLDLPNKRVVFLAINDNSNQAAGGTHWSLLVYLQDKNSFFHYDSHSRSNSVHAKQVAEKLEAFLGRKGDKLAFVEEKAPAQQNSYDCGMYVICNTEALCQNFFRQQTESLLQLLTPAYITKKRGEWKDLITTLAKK
SENP7 block: SENP7 protease inhibitors, primary screen, biochemical, luminescence, uHTS. recombinant SENP7, Z-RLRGG-aminoluciferin luminescence, 40 min. inhibition, % at 5 µM. 330,000 compounds, 1.5% hits;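 active = inhibition above about 50% at the single test dose, limit read from the data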
Target sequence (Q9BQF6 706-1050 limits assumed): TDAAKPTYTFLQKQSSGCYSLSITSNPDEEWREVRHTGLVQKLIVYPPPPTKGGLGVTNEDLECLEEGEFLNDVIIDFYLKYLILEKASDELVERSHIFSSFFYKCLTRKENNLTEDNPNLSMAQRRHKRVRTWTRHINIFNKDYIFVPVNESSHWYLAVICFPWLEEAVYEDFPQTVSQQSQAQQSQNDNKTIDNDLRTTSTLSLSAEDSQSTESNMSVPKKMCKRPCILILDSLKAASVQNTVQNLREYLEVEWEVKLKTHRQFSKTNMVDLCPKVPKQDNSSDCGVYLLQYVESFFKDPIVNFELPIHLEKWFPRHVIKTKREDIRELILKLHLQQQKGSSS
LGR2 antag: inhibitors of bursicon-induced LGR2 CRE-luciferase signal, primary screen, cell-based, HEK293, CRE-luciferase reporter, bursicon stimulation; Drosophila bursicon receptor LGR2 (rickets); bursicon-stimulated, 4 h; inhibition, % at 9.99 µM; 380,000 compounds, 0.35% hits;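 active = drop in luminescence signal, shown as inhibition above about 50% in the replicate tests, limit read from the data, passing the limit was not always enough; inconclusive = probably only some replicates passing the limit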;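 also: agonist challenge used bursicon conditioned medium at about half maximal strength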
HSP90 inh: HSP90 inhibitors, primary screen, cell lysate, luminescence. Heat shock protein HSP 90 (rabbit reticulocyte lysate; luciferase refolding). Rabbit reticulocyte lysate, luciferase refolding luminescence, 3 h. inhibition, % at 5.6 µM. 290,000 compounds, 0.91% hits. AID 1789, 2009;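 active = inhibition above the screen-wide mean plus 3 SD, computed separately per campaign, cut at about 16% in these data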;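 also: inhibitors lower the luminescence because luciferase stays unfolded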
SENP6 inh: SENP6 protease inhibitors, primary screen, biochemical, luminescence, uHTS | Sentrin-specific protease 6 (Homo sapiens), Q9GZR1 | inhibition, % at 10 µM | AID 2599, 2010 | Recombinant SENP6 catalytic domain, aminoluciferin luminescence | 330,000 compounds, 1.8% hits;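 active = inhibition above about 50% at the single tested dose, limit read from the data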
SENP8 block-2: human SENP8 protease inhibitors, primary screen, biochemical, fluorescence, Nedd8 protein substrate, uHTS; Sentrin-specific protease 8 (Homo sapiens), Q96LD8; recombinant SENP8; inhibition, % at 20 µM; 360,000 compounds, 0.64% hits; in the data active = inhibition mostly above about 40%, no sharp cut-off; inactive = mostly below about 27%
SENP8 conf: SENP8 protease inhibitors, retest, confirmation, biochemical, luminescence, single concentration; shares compounds with SENP7 block; Recombinant SENP8, Z-RLRGG-aminoluciferin luminescence, 60 min; inhibition, % at 12.5 µM; 6,200 compounds, 40% hits; AID 488912, 2010;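 active = mean inhibition across replicates above about 50%, limit read from the data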
SENP6 confirm: SENP6 protease inhibitors, confirmation, biochemical, luminescence, single concentration; shares compounds with SENP7 block; recombinant SENP6, Z-RLRGG-aminoluciferin luminescence; inhibition, % at 12.5 µM; 6,200 compounds, 58% hits; AID 488915, 2010
SENP7 conf: SENP7 protease inhibitors, retest, confirmation, biochemical, luminescence, single concentration | recombinant SENP7, Z-RLRGG-aminoluciferin luminescence, 40 min | shares compounds with SENP7 block | inhibition, % at 12.5 µM | 6,200 compounds, 69% hits
Casp3 SENP sel: caspase-3 protease inhibitors, confirmation, selectivity assay for SENP inhibitor project, biochemical, single concentration; shares compounds with SENP7 block; purified caspase-3, Z-DEVD-aminoluciferin luminescence, 60 min; inhibition, % at 12.5 µM; 6,200 compounds, 60% hits; AID 488918, 2010;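 active = mean inhibition above about 50%, limit read from the data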
SENP luc ctr: interferes with luciferase luminescence in SENP counter-screen; shares compounds with SENP7 block; Pre-incubated SENP8/Z-RLRGG-aminoluciferin, luciferase luminescence interference; inhibition, % at 12.5 µM; 6,200 compounds, 39% hits;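 active = mean inhibition above about 50% when retested at one dose, limit read from the data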
A number is an active result.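 The calls were made as follows, unless noted: active = mean inhibition above about 50% in the one-dose retest (limit read from the data); inactive = the rest.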

Screening C[C@@H]1CN([C@H](C)CO)C(=O)c2cc(C#C[C@@H](C)O)cnc2O[C@H]1CN(C)Cc1cccc(C(=O)O)c1 returned LGR2 antag inactive.
`OC(c1ccc(OCc2ccccc2)cc1)c1nnc(-c2ccccc2)o1` (stereo not drawn) gave SENP8 block-1 inactive, SENP7 block inactive, HSP90 inh inactive, SENP6 inh 50, SENP8 block-2 inactive, SENP8 conf inactive, SENP6 confirm inactive, SENP7 conf 56, Casp3 SENP sel inactive and SENP luc ctr inactive.
Screening C[C@@H]1CN([C@H](C)CO)C(=O)c2cccc(NS(=O)(=O)c3cn(C)cn3)c2O[C@@H]1CN(C)C(=O)NC1CCCCC1 returned LGR2 antag inactive.
Screening CSc1nnc(-c2ccc(Cl)cc2Cl)o1 returned SENP8 block-1 inactive, SENP7 block inactive, LGR2 antag inactive, HSP90 inh inactive, SENP6 inh inactive and SENP8 block-2 inactive.
Screening CCCN1[C@@H]2c3ccc(C4=CCCCC4)c(=O)n3C[C@@H]2[C@@H](CO)[C@@H]1C(=O)NC1Cc2ccccc2C1 returned LGR2 antag inactive.
O=[N+]([O-])c1ccc(/C=N/Nc2ncccc2[N+](=O)[O-])s1 was read as SENP8 block-1 inactive, SENP7 block 91, LGR2 antag inactive, SENP6 inh inactive, SENP8 block-2 inactive, SENP8 conf inactive, SENP6 confirm inactive, SENP7 conf inactive, Casp3 SENP sel inactive and SENP luc ctr inactive.
Screening O=C(NC(=S)Nc1ccc(NC(=O)c2cccs2)cc1)c1cc2ccccc2o1 returned SENP8 block-1 inactive, SENP7 block inactive, LGR2 antag inactive, HSP90 inh inactive, SENP6 inh inactive and SENP8 block-2 inactive.
`O=C(Nc1c(Cl)cccc1Cl)c1cc(-c2ccco2)on1` gave SENP8 block-1 inactive, SENP7 block inactive, LGR2 antag inactive, HSP90 inh inactive, SENP6 inh inactive and SENP8 block-2 inactive.
`CC(C)(C)c1ccc2c(c1)C(=O)c1ccccc1C2=O` gave SENP8 block-1 66, SENP7 block 96, LGR2 antag inactive, HSP90 inh inactive, SENP6 inh 96, SENP8 block-2 inactive, SENP8 conf inactive, SENP6 confirm 59, SENP7 conf 82, Casp3 SENP sel inactive and SENP luc ctr inactive.
For CCN(CC)c1ccc(/C=N/NC(=O)OC)c(O)c1 the results were SENP8 block-1 inactive, SENP7 block inactive, HSP90 inh inactive, SENP6 inh inactive and SENP8 block-2 inactive.
Cc1cc(C)cc(N2CCCn3c2nc2c3c(=O)n(CC(=O)OCc3ccccc3)c(=O)n2C)c1 was read as SENP8 block-1 inactive, SENP7 block 55, HSP90 inh inactive, SENP6 inh inactive, SENP8 block-2 inactive, SENP8 conf inactive, SENP6 confirm inactive, SENP7 conf inactive, Casp3 SENP sel inactive and SENP luc ctr inactive.
`O=C(O)c1ccc(Nc2ccc([N+](=O)[O-])c3nonc23)cc1` gave SENP8 block-1 81, SENP7 block 68, LGR2 antag inactive, HSP90 inh inactive, SENP6 inh 85, SENP8 block-2 inactive, SENP8 conf 89, SENP6 confirm 85, SENP7 conf 97, Casp3 SENP sel 72 and SENP luc ctr 82.
Screening Cc1ccccc1-c1nnc(SCc2ccccc2F)o1 returned SENP8 block-1 inactive, SENP7 block inactive, HSP90 inh inactive, SENP6 inh 57, SENP8 block-2 inactive, SENP8 conf inactive, SENP6 confirm inactive, SENP7 conf 73, Casp3 SENP sel inactive and SENP luc ctr inactive.
For C[C@H](CO)N1C[C@H](C)[C@H](CN(C)S(=O)(=O)c2cccs2)Oc2ccc(NS(C)(=O)=O)cc2C1=O the results were LGR2 antag inactive.
Screening Cc1cc(O)ccc1Nc1nc(-c2cccs2)cs1 returned SENP8 block-1 70, SENP7 block inactive, LGR2 antag inactive, HSP90 inh inactive, SENP6 inh 70, SENP8 block-2 inactive, SENP8 conf inactive, SENP6 confirm 95, SENP7 conf 100, Casp3 SENP sel 78 and SENP luc ctr 94.
Screening Cc1ccc(S(=O)(=O)N(C)C[C@H]2Oc3ncc(C#CC4(O)CCCC4)cc3C(=O)N([C@H](C)CO)C[C@H]2C)cc1 returned LGR2 antag inactive.
Cc1[nH]nc(SCC(=O)N2CCCCC2)c1[N+](=O)[O-] was read as SENP8 block-1 inactive, SENP7 block inactive, HSP90 inh inactive, SENP6 inh inactive and SENP8 block-2 inactive.
`Oc1ccc(-c2csc(Nc3ccccn3)n2)cc1O` gave SENP8 block-1 60.6, SENP7 block inactive, LGR2 antag inactive, HSP90 inh inactive, SENP6 inh 86.9, SENP8 block-2 inactive, SENP8 conf 77.8, SENP6 confirm 78.9, SENP7 conf 91.6, Casp3 SENP sel inactive and SENP luc ctr 80.8.
For CC(=O)OCCNc1cc(SC(C)C)c2nonc2c1[N+](=O)[O-] the results were SENP8 block-1 inactive, SENP7 block inactive, LGR2 antag inactive, HSP90 inh inactive, SENP6 inh 56, SENP8 block-2 inactive, SENP8 conf inactive, SENP6 confirm inactive, SENP7 conf inactive, Casp3 SENP sel inactive and SENP luc ctr inactive.
O=C(NC(=S)/C(=C1\CCCCCN1)[N+](=O)[O-])c1ccccc1 was read as SENP8 block-1 57, SENP7 block 60, SENP6 inh 60, SENP8 block-2 inactive, SENP8 conf 77, SENP6 confirm 71, SENP7 conf 93, Casp3 SENP sel 74 and SENP luc ctr inactive.
For CCC(=O)Nc1nc(C)c(-c2csc(Nc3ccccn3)n2)s1 the results were SENP8 block-1 59.0, SENP7 block inactive, LGR2 antag inactive, HSP90 inh inactive, SENP6 inh inactive, SENP8 block-2 inactive, SENP8 conf 51.5, SENP6 confirm 69.4, SENP7 conf 85.7, Casp3 SENP sel inactive and SENP luc ctr 57.8.

Screens: PubChem, several laboratories
